Records with an inconclusive call do not appear. Active and inactive are the calls of the source. Unless noted, calls follow the shape of the dose curve; as a rule, active = well fitted curve in the direction sought with a large enough effect in the repeat runs; inconclusive = weak or mixed curves; inactive = no such curve, though single readings can be large; an effect the other way counts as inactive or inconclusive.
Legend:
[1] = qHTS assay for small molecule agonists of the p53 signaling pathway (AID 651631; calls by dose curve; also: nearly all actives have a fitted effect of over 15% in size)
Summary of the method: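 Quantitative high-throughput format: 4,000 p53RE-bla HCT-116 cells/well, 5 h pre-incubation, 16 h compound exposure at 37 °C, 2 h room-temperature substrate step, fluorescence intensity measured.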

[2] = qHTS assay for small molecules that induce genotoxicity in human embryonic kidney cells expressing luciferase-tagged ATAD5 (AID 651632); also: nearly all actives have a fitted effect of over 15% in size
Summary of the method: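 Genotoxicity read-out via ATAD5-luciferase: HEK293T cells, 16 hr compound incubation at 37C, Amplite detection.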

[3] = qHTS assay for small molecule agonists of the p53 signaling pathway - cell viability (AID 651633; calls by dose curve;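 also: p53RE-bla HCT reporter cells with a stable beta-lactamase p53 reporter; series mostly up to about 83 µM; nearly all actives have a fitted effect of over 30% in size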)
Summary of the method: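 p53RE-bla cells were treated with compound for 16 hours at 37 C. Cytotoxicity was then measured as CellTiter-Glo luminescence after 30 min at room temperature.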

[4] = qHTS assay for small molecules that induce genotoxicity in human embryonic kidney cells expressing luciferase-tagged ATAD5 - cell viability (AID 651634; calls by dose curve; also: nearly all actives have a fitted effect of over 25% in size)
Summary of the method: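 Live-cell protease activity (CellTiter-Fluor, fluorescence) indicates viability. HEK293T cells with luciferase-tagged ATAD5; 15.5 hr compound treatment at 37C.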

[5] = qHTS assay for small molecule disruptors of the mitochondrial membrane potential - cell viability (AID 720634; calls by dose curve;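 also: human HepG2 liver cancer cells; series mostly up to about 83 µM; nearly all actives have a fitted effect of over 20% in size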)
Summary of the method: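 Human hepatoma HepG2 cells were treated for 1 hr with test chemicals, then given m-MPI dye and CellTiter-Glo. Cell viability reflects luminescence proportional to cellular ATP.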

[6] = qHTS assay for small molecule disruptors of the mitochondrial membrane potential (AID 720635)
Summary of the method: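 HepG2 cells exposed to compound 1 hr at 37C, then Mito-MPS dye 30 min. Ratio read of aggregate (540/590 nm) versus monomer (490/535 nm) fluorescence.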

[7] = qHTS assay to test for compound auto fluorescence at 590 nm (red) in HepG2 cells (AID 720674)
Summary of the method: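 Fluorescence at 590 nm emission following 540 nm excitation was recorded from HepG2 wells one hour after compound transfer, with DMSO-only wells as vehicle and Rose Bengal sodium equivalency as the scale.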

[8] = qHTS assay to test for compound auto fluorescence at 535 nm (green) in HepG2 cells (AID 720675)
[9] = qHTS assay to test for compound auto fluorescence at 460 nm (blue) in HEK293 cells (AID 720678)
Summary of the method: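 Triamterene serves as the blue fluorophore standard. Compound signal at 405/460 nm is read in HEK293 wells (2,000 cells, 10% dialyzed FBS) after overnight treatment at 37C.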

[10] = qHTS assay to test for compound auto fluorescence at 590 nm (red) in HEK293 cells (AID 720679)
Summary of the method: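 We plated HEK293 cells in 10% dialyzed FBS medium, let them adhere for 4-5 hr, then added 23 nL compound. Overnight at 37C and 5% CO2 preceded fluorescence measurement at 540/590nm.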

[11] = qHTS assay to test for compound auto fluorescence at 535 nm (green) in HEK293 cells (AID 720680)
[12] = qHTS assay to test for compound auto fluorescence at 460 nm (blue) in HEK293 cell free culture (AID 720681)
Summary of the method: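 Compounds were added to cell-free DMEM with 10% FBS and fluorescence read directly. The blue channel used 405 nm excitation and 460 nm emission, with triamterene as the reference fluorophore.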

[13] = qHTS assay to test for compound auto fluorescence at 535 nm (green) in HEK293 cell free culture (AID 720682)
Summary of the method: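 Measurement is a direct plate read of green fluorescence (485 nm in, 535 nm out) after compound addition to serum-supplemented DMEM lacking cells, with fluorescein used to express intensities.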

[14] = qHTS assay to test for compound auto fluorescence at 590 nm (red) in HEK293 cell free culture (AID 720683)
Summary of the method: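 Cell-free wells of DMEM with 10% FBS received compound, and intrinsic fluorescence was read at excitation/emission 540/590 nm. Values expressed as equivalence to Rose Bengal sodium.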

[15] = qHTS assay to test for compound auto fluorescence at 590 nm (red) in HepG2 cell free culture (AID 720684)
Summary of the method: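 Compounds are added to culture medium (MEM, 10% FBS) lacking cells, then fluorescence is read at excitation 540 nm, emission 590 nm, with Rose Bengal sodium as the equivalency standard.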

[16] = qHTS assay to test for compound auto fluorescence at 460 nm (blue) in HepG2 cell free culture (AID 720685)
Summary of the method: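 Compound (23 nL) or DMSO pinned into cell-free MEM with 10% FBS; blue fluorescence read at 405/460 nm excitation/emission, expressed as auto-fluorescence equivalency to triamterene.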

[17] = qHTS assay to test for compound auto fluorescence at 535 nm (green) in HepG2 cell free culture (AID 720686)
[18] = qHTS assay to test for compound auto fluorescence at 460 nm (blue) in HepG2 cells (AID 720687)
Summary of the method: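 HepG2 cells in MEM with 10% FBS, attached overnight at 37 C, were exposed to compound or DMSO for 1 hr at 37 C, 5% CO2. Blue fluorescence was read at 405/460 nm, with triamterene as reference fluorophore.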

[19] = molecular target: Glucocorticoid receptor (Homo sapiens) (UniProt P04150); test: qHTS assay to identify small molecule agonists of the glucocorticoid receptor (GR) signaling pathway (AID 720691; active = well fitted activation curve with a large enough effect in the signal ratio in the repeat runs, not every such curve was filed as active; the % refers to the signal ratio)
Sequence of Glucocorticoid receptor (Homo sapiens) (P04150 whole entry, looked up): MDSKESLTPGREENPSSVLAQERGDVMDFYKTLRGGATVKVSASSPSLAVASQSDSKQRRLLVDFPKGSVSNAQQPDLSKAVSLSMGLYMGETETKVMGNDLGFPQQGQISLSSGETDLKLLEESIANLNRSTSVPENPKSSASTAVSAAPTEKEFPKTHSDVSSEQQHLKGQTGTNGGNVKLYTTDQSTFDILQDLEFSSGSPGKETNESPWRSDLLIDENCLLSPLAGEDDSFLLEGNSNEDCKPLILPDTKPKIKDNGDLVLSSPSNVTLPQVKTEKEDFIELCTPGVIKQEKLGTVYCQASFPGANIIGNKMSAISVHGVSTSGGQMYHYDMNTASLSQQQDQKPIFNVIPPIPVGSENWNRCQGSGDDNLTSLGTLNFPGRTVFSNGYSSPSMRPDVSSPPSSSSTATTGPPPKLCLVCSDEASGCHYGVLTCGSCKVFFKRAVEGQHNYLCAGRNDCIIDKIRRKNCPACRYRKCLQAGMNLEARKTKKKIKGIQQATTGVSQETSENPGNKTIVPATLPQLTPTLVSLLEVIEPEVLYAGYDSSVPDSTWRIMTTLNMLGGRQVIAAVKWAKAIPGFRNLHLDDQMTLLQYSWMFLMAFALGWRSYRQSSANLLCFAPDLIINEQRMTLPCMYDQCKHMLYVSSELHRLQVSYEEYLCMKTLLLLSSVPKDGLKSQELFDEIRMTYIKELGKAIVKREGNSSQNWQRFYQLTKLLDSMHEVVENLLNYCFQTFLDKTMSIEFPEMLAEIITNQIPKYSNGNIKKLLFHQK
Summary of the method: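 Beta-lactamase reporter activity, read as fluorescence intensity, was measured in GR-bla HeLa cells exposed to compounds for 18 h at 37 C and then loaded with LiveBLAzer B/G FRET substrate for 2 h at room temperature.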

[20] = molecular target: Glucocorticoid receptor (Homo sapiens) (UniProt P04150); test: qHTS assay to identify small molecule antagonists of the glucocorticoid receptor (GR) signaling pathway (AID 720692; active = well fitted inhibition curve with a large enough effect in the signal ratio in the repeat runs, not every such curve was filed as active; the % refers to the signal ratio)
Summary of the method: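 Fluorescence from cleaved LiveBLAzer B/G FRET substrate reports GRE-driven beta-lactamase in HeLa cells; compounds are tested against 5 nM dexamethasone (final) over 18 h at 37 C, substrate incubation 2 h at room temperature.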

Measured: Potency

CCCCCCC(C)(C)C(=O)O
inactive: [1] | [2] | [3] | [4] | [5] | [6] | [7] | [8] | [9] | [10] | [11] | [12] | [13] | [14] | [15] | [16] | [17] | [18] | [19]

CC1(C)S[C@@H]2[C@H](NC(=O)C(c3ccccc3)S(=O)(=O)O)C(=O)N2[C@H]1C(=O)O (some centres not stated)
inactive: [1] | [2] | [3] | [4] | [5] | [6] | [7] | [8] | [9] | [10] | [11] | [12] | [13] | [14] | [15] | [16] | [17] | [18] | [19]

O=C1CCCCCCCCCCOCCCCO1
inactive: [1] | [2] | [3] | [4] | [5] | [6] | [7] | [9] | [10] | [11] | [12] | [13] | [14] | [15] | [16] | [17] | [18] | [19] | [20]

CCC1CO1 (configuration not stated)
inactive: [1] | [2] | [3] | [4] | [5] | [6] | [7] | [8] | [9] | [11] | [12] | [13] | [15] | [16] | [18] | [19] | [20]

CCCCCCCCCI
inactive: [1] | [2] | [3] | [4] | [5] | [6] | [7] | [8] | [9] | [10] | [11] | [12] | [13] | [15] | [16] | [17] | [18] | [19] | [20]

Cc1ccco1
inactive: [1] | [2] | [3] | [4] | [5] | [6] | [7] | [8] | [9] | [10] | [11] | [12] | [14] | [15] | [16] | [17] | [18] | [19]

CC1CC(C)C(=O)C1=O (configuration not stated)
inactive: [1] | [2] | [3] | [4] | [5] | [6] | [7] | [9] | [11] | [12] | [13] | [15] | [16] | [18] | [19] | [20]
